High-throughput results as filed in PubChem.
Pf Dd2 growth – qHTS Primary assay for Inhibitors of Plasmodium falciparum Dd2 growth in vitro; P. falciparum Dd2 growth, SYBR Green, 72 h; Potency, µM (series often up to 28.9 µM), without a hit: at the top dose activity, negative = inhibition, hits mostly inhibitors; 4.3% of 120,000 active; AID 1347417, 2020; active = well fitted inhibition curve with a large enough effect;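 also: plate controls were DMSO vehicle for no effect and reference drug for full effect; nearly all actives have a fitted effect of over 65% in size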
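Infected erythrocytes (Dd2, 0.3% parasitemia, 2.5% hematocrit final) are added to compound in RPMI-1640/Albumax II medium, grown 72 h at 37C in low oxygen, then lysed with saponin/Triton-X containing SYBR Green and read by fluorescence.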
* = called active by the depositor; i = inactive; [ ] = remark or other dose. The full list was thinned out, with hits kept by preference. Potency is read from the fitted curve at half-maximal effect.

SMILES | Pf Dd2 growth
CCOC(=O)C1=C(CN2CCN(C)CC2)NC(=O)NC1c1ccc(F)cc1 (configuration not stated) | 49%
COc1ccc(-c2cc(N3CCN(C(=O)c4cccc(OC)c4OC)CC3)n[nH]2)cc1 | -8%
CC(=O)N[C@H](C)c1onc(-c2ccc(F)cc2)c1C(=O)O | 22%[44.1 µM]
CCc1ncc(C(=O)N2CCN(c3ccc(Cl)c(Cl)c3)CC2)cn1 | -14%
COc1ccc(S(=O)(=O)N2[C@@H]3CC[C@H]2CC(NC(=O)c2ccc(F)cc2)C3)cc1OC (some centres not stated) | -17%
COc1cccc(-c2ccc3c(N)c(C(=O)Nc4ccccc4C)sc3n2)c1 | -9%
CN1C(=O)CC(C(=O)O)C12CCN(Cc1cccc(-c3ccccc3)c1)CC2 (configuration not stated) | -16%
CCOC(=O)C1(Cc2ccccc2F)CCCN(C(=O)c2cnn(CC)c2)C1 (configuration not stated) | 3%
Cc1ccc(Cl)cc1N1CCN(C(=O)c2cn(CC(C)C)c(=O)c3c2c2ccccc2n3C)CC1 | 3.2µM*
Cc1ccc(-n2nc(C)c([C@@H]3C=C[C@@H](NCc4ccc(F)cc4)C3)c2C)cc1Cl | 3.5µM*
COc1cccc(-c2nc(N3CCOCC3)cc3c2CN(Cc2ccccc2)C3=O)c1OC | 11µM*
CC(C)NC(=O)N1CCOC2(CCN(C(=O)Cc3ccc(O)cc3)CC2)C1 | 15%
COC(=O)[C@H](NC(=O)[C@@H]1C[C@H](NC(=O)NC(C)C)CN1C(=O)c1cccn1C)C(C)C | 2%
COCCNC(=O)[C@@H]1CCC[C@@H](NCc2nccs2)CN(C)C(=O)C1 | -4%[44.1 µM]
Cn1nnnc1C1CCCN(C(=O)c2cccc(F)c2)C1 (configuration not stated) | 23%
COc1ccc(S(=O)(=O)N2CCC(Oc3cccc(C(F)(F)F)c3)CC2)cc1OC | 9%
Clc1ccccc1C1(c2ccnc(C3CCCC3)n2)CCNCC1 | 4µM*
COC1CCN(C(=O)c2cnc3c(c2)N(C(=O)CCc2ccccc2)CCC3)CC1 | -23%[44.1 µM]
COc1ccc(C(=O)NC(c2ccccc2Cl)c2cc(Cl)c3cccnc3c2O)cc1 (configuration not stated) | 3.5µM*
COCCN1C(=O)c2ccccc2C(C(=O)NCc2ccc(F)cc2)C12CCCC2 (configuration not stated) | -19%
Cc1ccc(S(=O)(=O)N(CC(O)Cn2c3ccccc3c3ccccc32)c2cccc(C(=O)N(C)C)c2)cc1 (configuration not stated) | 8.9µM*
CC(=O)NCCC(=O)N1Cc2ccccc2CC2(CCCN(CC3CCCC3)C2)C1 (configuration not stated) | -18%
CCCN1CCN(C(=O)c2ccc3c(c2)n(CC)c(=O)c2ccnn23)CC1 | i
Cc1cccc(Nc2nc(Nc3cccc(C)c3)nc(N3CCOCC3)n2)c1 | 11µM*
Cc1oc2c(c1C(=O)NCc1ccncc1)CN(Cc1cccc(F)c1)CC2 | 10µM*
SMILES | Pf Dd2 growth
Fc1ccccc1-c1noc(NCCc2ccc(Cl)cc2)n1 | i
CC(C)S(=O)(=O)N1CC(n2cc(C(=O)NCc3ccccc3)nn2)C1 | -27%
Cc1nn(C)c2ncnc(NCc3nn[nH]n3)c12 | -1%
C#CCNC(=O)c1nc(-c2cccnc2)c2ccccn12 | i
Cc1cccc(CN2CCCC(O)(CN3CCOCC3)C2=O)c1 (configuration not stated) | -12%
COc1ccc(CCC(=O)N2C[C@@H](CO)[C@H](c3nc(C)no3)C2)cc1 | 22%
Cc1c(F)cccc1NC(=O)Nc1cccc(-c2nnc3n2CCCC3)c1 | i
COc1ccc(CN2CCC(N3Cc4ccccc4C3=O)CC2)cc1 | -9%
O=C(c1cc[nH]c(=O)c1)N1CCCn2ccnc2C1c1ccccc1 (configuration not stated) | -10%
COC(=O)c1cn([C@H]2CO[C@H]3[C@@H]2OC[C@@H]3NC(=O)c2ccc(N(C)C)cc2)nn1 | i
O=C(c1ccccc1)N1CCC2(C1)C(=NC1CCCC1)NC(=O)N2c1cc(F)cc(F)c1 (configuration not stated) | -4%
CC(C)CC1=NC2(CCN(C(=O)c3ccoc3)CC2)C(=O)N1 | -2%
CC1=NOC2(CCCN(C(=O)Cc3ccccc3)C2)C1 (configuration not stated) | 6%[44.1 µM]
CCOc1ccc(CNCc2c(C(=O)O)n(Cc3ccc(C)cc3)c3cc(C)ccc23)cc1 | -2%
CCCOc1cc(C)c2c(c1C)C[C@H]([C@H](C)C(=O)NCCN1CCOCC1)CC2 | -11%[44.1 µM]
